The list is not random: actives were taken first. Their share in the collection is about 1.8%.
PME-1 primary: blocks human protein phosphatase methylesterase 1; inhibition, % at 5.9 µM; recombinant PME-1, FP-Rh probe fluorescence polarization; 320,000 tested, 0.53% active; Q9Y570;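 active means inhibition above the campaign mean of all compounds plus 3 SD, cut at about 26% in these data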;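 further: competitive labeling of PME-1 active site by serine hydrolase directed probe; 0% = PME-1 with DMSO and 100% = wells lacking PME-1 enzyme; inhibitors block probe labeling so polarization falls and inhibition rises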
LYPLA1 inh: blocks human lysophospholipase 1, a PME1 counter-screen; inhibition, % at 5.9 µM; O75608; 320,000 tested, 0.16% active; recombinant LYPLA1, FP-Rh probe fluorescence polarization;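 active means inhibition above the mean of all tested compounds plus 3 SD, set per campaign, cut at about 14% in these data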;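 further: inhibitors block serine hydrolase probe labeling of LYPLA1 so polarization falls; 0% = enzyme with DMSO and 100% = wells lacking LYPLA1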
Fam108B counter: counter-screen for RBBP9 inhibitors: inhibitors of mouse Fam108B; 300,000 tested, 0.33% active; AID 1947; recombinant Fam108B, FP-Rh probe fluorescence polarization; inhibition, % at 9.51 µM;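 active means inhibition above the screen mean inhibition plus 3 SD, computed separately per campaign, cut at about 18% in these data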;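 further: inhibitors lower polarization as less probe binds the enzyme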
GSTO1 inh: counter-screen for RBBP9 inhibitors: inhibitors of human GSTO1 | P78417 | 300,000 tested, 1.1% active | recombinant GSTO1, activity-based probe fluorescence polarization | inhibition, % at 5.96 µM | AID 1974;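 active means inhibition above the campaign mean inhibition plus 3 SD, cut at about 35% in these data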;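 further: 0% = GSTO1-1 with DMSO and 100% = wells lacking GSTO1-1 enzyme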
PAD4 FP inh: blocks human protein arginine deiminase 4; recombinant PAD4, RCA probe fluorescence polarization; inhibition, % at 6.36 µM; 330,000 tested, 0.41% active; AID 485272;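 active means percent inhibition above a cutoff equal to the mean of all tested compounds plus 3 SD, cut at about 15% in these data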;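 further: 0% = PAD4 with RCA probe and DMSO and 100% = probe without PAD4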
Target sequence (Q9UM07 whole entry, looked up): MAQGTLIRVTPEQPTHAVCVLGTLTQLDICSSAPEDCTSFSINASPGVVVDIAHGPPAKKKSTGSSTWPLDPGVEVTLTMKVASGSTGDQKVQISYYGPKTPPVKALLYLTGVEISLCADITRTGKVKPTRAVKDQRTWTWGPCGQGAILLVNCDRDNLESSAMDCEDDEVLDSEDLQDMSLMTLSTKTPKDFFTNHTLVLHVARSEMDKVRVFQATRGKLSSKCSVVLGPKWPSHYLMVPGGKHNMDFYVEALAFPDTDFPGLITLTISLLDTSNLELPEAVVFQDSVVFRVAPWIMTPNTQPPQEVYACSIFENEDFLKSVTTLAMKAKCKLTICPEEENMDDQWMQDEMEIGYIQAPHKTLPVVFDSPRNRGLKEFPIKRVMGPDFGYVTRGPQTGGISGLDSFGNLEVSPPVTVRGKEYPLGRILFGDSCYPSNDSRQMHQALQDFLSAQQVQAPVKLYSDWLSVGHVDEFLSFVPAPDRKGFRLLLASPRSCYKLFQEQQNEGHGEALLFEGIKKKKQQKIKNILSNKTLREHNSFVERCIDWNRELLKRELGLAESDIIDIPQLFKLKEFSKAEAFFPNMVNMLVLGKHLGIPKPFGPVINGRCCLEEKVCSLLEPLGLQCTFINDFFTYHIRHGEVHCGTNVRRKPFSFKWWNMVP
LYPLA2 inh: counter-screen for PME1 inhibitors: inhibitors of human LYPLA2; inhibition, % at 5.9 µM; AID 2177; 320,000 tested, 0.38% active; O95372; recombinant LYPLA2, FP-Rh probe fluorescence polarization;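 active means inhibition above the screen-wide mean plus 3 SD, limit set per campaign, cut at about 26% in these data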;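 further: 0% = LYPLA2 with DMSO and 100% = wells lacking LYPLA2 enzyme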
An asterisk follows results filed as active; . = no result shown.

SMILES	PME-1 primary	LYPLA1 inh	Fam108B counter	GSTO1 inh	PAD4 FP inh	LYPLA2 inh
O=C(Nc1ccccc1Cl)c1ccc(=O)[nH]n1	1	0	3	0	-4	7
COc1ccc(OC)c(/C=N/NC(=O)CCc2c(C)n[nH]c2C)c1	3	1	0	-2	-4	2
O=C1c2cccc(OCC(=O)N3N=C(c4cccs4)CC3c3ccc(F)cc3)c2CCN1Cc1cccnc1 (stereo not given)	-6	-5	6	-4	-1	38*
COCCNC(=O)/C(C#N)=C/C=C/c1ccccc1[N+](=O)[O-]	-4	-2	1	44*	-1	-3
O=C(CNc1ccc2ccccc2c1)N/N=C/c1ccc(OC(=O)/C=C/c2ccco2)cc1	30*	-3	16	1	3	22
CN(C)c1ccc(C(=O)Nc2nnc(-c3ccc(Cl)cc3)o2)cc1	5	5	-1	36*	6	1
C[C@@H]1O[C@@H](OC2C(O)C(OCCc3ccc(O)c(O)c3)OC(CO)C2OC(=O)/C=C/c2ccc(O)c(O)c2)[C@H](O)[C@H](O)[C@H]1O (stereo not given in full)	-3	-1	1	54*	0	3
O=C(c1ccc2c(c1)OCO2)N1CCCC(c2ccccc2)C1 (stereo not given)	33*	1	4	6	-1	3
CC(C)C[C@@]12C(=O)N(c3cccc(Cl)c3)C(=O)N1[C@H](c1ccc(F)cc1)[C@@H]1C(=O)N(C3CCCCC3)C(=O)[C@@H]12	-7	-4	0	-9	1	-7
CCCCN(C(=O)NC(=O)Nc1nc2ccc(OC)cc2s1)S(C)(=O)=O	-5	1	5	3	-3	3
O=C1Nc2cc(C(F)(F)F)ccc2N2CCCCC12 (stereo not given)	-2	-2	-3	16	3	-4
CCOc1ccc(NC(=O)CSc2nnnn2C2CC2)cc1S(=O)(=O)N1CCCC1	-2	-3	.	.	-2	-5
C/C(=C\c1ccccc1F)C1Nc2cccc3cccc(c23)N1	18	-10	.	.	-12	-10
N#C/C(=C/c1ccc(N2CCCC2)c([N+](=O)[O-])c1)c1nc2ccccc2[nH]1	29*	3	4	-3	-2	7
Cc1ccc(O)c(C(=O)c2cc(C#N)c(=O)n(-c3nccs3)c2)c1	33*	-7	8	9	-11	-7
CC1(C)CC(=O)C2=C(C1)N=C1c3ccccc3C(=O)C1C2c1ccc(Cl)cc1 (stereo not given)	14	-11	8	-2	2	-6
C=C(C)Cn1c(SCC)nc2ccccc2c1=O	-6	-2	3	12	-3	-1
O=C(CNC(c1ccccc1)c1ccccc1)Nc1ccccc1Br	-8	-5	0	4	-3	-9
CCCNC(=O)c1ccc(N2CCC3(CC2)CC(c2ccccc2)=NO3)c(N)c1	6	0	-4	1	-1	5
ClCc1nnc(-c2ccccc2)o1	-1	0	3	102*	0	0
Cc1cc(NC(=O)c2ccccc2)n(-c2nc3ccccc3[nH]2)n1	-4	-3	-3	-5	-5	-9
CC(NC(=O)CN1C(=O)NC2(CCc3ccccc32)C1=O)c1ccccc1 (stereo not given)	3	0	.	.	-2	2
COC(=O)CCCC1=CC2=CC(=O)C(C)(OC(=O)c3ccco3)C(=O)C2=CO1 (stereo not given)	5	2	6	30	15	5
CCOc1cc(/C=N/NC(=O)c2cccc([N+](=O)[O-])c2)ccc1OS(=O)(=O)c1ccccc1	41*	-17	9	-48	-2	-4
CCOC(=O)NC1(NC(C)C)Oc2ccccc2O1	0	2	2	37*	-2	-3
SMILES	PME-1 primary	LYPLA1 inh	Fam108B counter	GSTO1 inh	PAD4 FP inh	LYPLA2 inh
CC1=CC(C)(C)Nc2ccc(OC(=O)CN3C(=O)c4cccc5cccc(c45)C3=O)cc21	7	-2	6	37*	-12	7
O=c1c2ccccc2sn1-c1ccc(S(=O)(=O)N2CCCC2)cc1	-3	-2	-1	3	23*	3
COc1ccc(S(=O)(=O)Nc2ccc(Oc3ccsc3C(=O)O)cc2)cc1	1	-1	-5	35*	0	-3
Cc1onc(-c2ccccc2)c1C(=O)NNC(=O)c1ccccc1	-2	0	.	.	-2	-1
COc1cccc(-c2nc(NC(C)C)c3ccccc3n2)c1O	26*	-5	11	6	-1	6
COC(=O)c1ccc(Cn2nnc3c(=O)[nH]c(C4CCN(S(=O)(=O)c5ccc(F)cc5)CC4)nc32)cc1	36*	2	-4	-6	-8	19
O=C(CN1C(=O)c2ccccc2S1(=O)=O)Nc1ccc([N+](=O)[O-])cc1	.	.	.	.	6	.
COc1cccc(-c2ccc(C#N)c(=O)[nH]2)c1	9	-1	3	5	1	2
CC12CCC(=O)N1C(C(=O)NNC(=O)c1ccc(Cl)cc1)CS2 (stereo not given)	1	-4	.	.	5	-6
COC(=O)C1CCN(C(=O)COC(=O)CNC(=O)c2ccc(Cl)cc2Cl)CC1	2	0	.	.	1	0
Cc1c(Cl)cccc1Nc1nc(N)nc(CSc2nc3ccccc3s2)n1	33*	0	-10	0	-4	-13
Cc1cc(C(=O)CC#N)c(C)n1-c1ccc(OC(F)F)cc1	36*	-3	5	-14	-10	6
O=C(OCC#CCSc1nnc(-c2ccncc2)o1)c1cccs1	-2	2	-2	37*	-1	7
Cc1ccc(NC(=O)CN2C(=O)S/C(=C\c3ccc(-c4cccc(C(=O)O)c4C)o3)C2=O)cc1	-6	-4	-9	1	-1	2
COc1ccccc1CCN1CCCC(CN(C)C(=O)CCC(=O)N(C)C)C1 (stereo not given)	-5	-3	0	-3	0	0
COc1ccc(-n2nnnc2SCC(=O)N(C)C2CCS(=O)(=O)C2)cc1 (stereo not given)	.	.	.	.	-5	.
N#C/C(=C\c1cccs1)c1nc2ccccc2[nH]1	0	-11	0	-26	-13	-2
CCOC(=O)C1=C(C)Nc2ccccc2N/C1=N\S(=O)(=O)c1cccc(Cl)c1	26*	-2	.	.	2	1
CCN1C(=O)c2ccccc2S(=O)c2ccc(C(=O)NCc3ccccn3)cc21 (stereo not given)	6	4	2	37*	4	7
Brc1cc2c(cc1C1Nc3ccccc3C3C=CCC31)OCO2 (stereo not given)	0	-2	-2	2	0	-3
Cc1cc(C(=O)CSc2nnc(N)s2)c(C)n1CCc1ccc(Cl)cc1	-11	-1	-3	1	-2	1
Cc1ccc(NC(=O)CSc2nnc(CN3CCOCC3)n2C)cc1C	3	-1	2	4	-4	-2

Bioassay records: PubChem, The Scripps Research Institute Molecular Screening Center
